4 molecules from PubChem BioAssay (EPA / NIEHS) can be followed below.

The source made the active and inactive calls. How the source made its calls: active means hit-call score of the fitted dose curve at least 0.9, where 1 is the maximum; inactive means score below 0.9.

Holding throughout (conditions): mRNA level, 48 h; actives raise or lower the signal
Read-out in assay [1]: matrix metalloproteinase-10 (MMP10), MMP10 (gene 4319)
The assay can be described thus: LTEA_HepaRG_MMP10: Life Technologies and Expression Analysis (LTEA) Assay for matrix metalloproteinase-10 (MMP10) using HepaRG (AID 2283517). In outline: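 HepaRG, collagen I, ~100,000 cells/well; serum-free induction medium; 48 h exposure, duplicate, 8-pt half-log to 100 uM, 0.5% DMSO. Readout: TaqMan qRT-PCR, normalized to ACTB/GAPDH/POLR2A; bidirectional fit vs DMSO.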

Read-out in the next assay: MYC, MYC (gene 4609)
The assay can be described thus: LTEA_HepaRG_MYC: Life Technologies and Expression Analysis (LTEA) Assay for MYC using HepaRG (AID 2283518). The procedure, abridged: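 Differentiated human HepaRG cells, plated 48 h then switched to serum-free induction medium, were exposed in duplicate for 48 h to 8-point half-log series up to 100 uM in 0.5% DMSO. MYC mRNA measured by qRT-PCR, normalized to ACTB/GAPDH/POLR2A.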

Read-out in assay [2]: matrix metalloproteinase-3 (MMP3), MMP3 (gene 4314)
The assay can be described thus: LTEA_HepaRG_MMP3: Life Technologies and Expression Analysis (LTEA) Assay for matrix metalloproteinase-3 (MMP3) using HepaRG (AID 2283519). In outline:
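Differentiated human HepaRG cells, plated 48 h on collagen I, were exposed in duplicate for 48 h in serum-free induction medium to eight half-log concentrations up to 100 uM in 0.5% DMSO. MMP3 mRNA was quantified by TaqMan qRT-PCR, normalised to ACTB, GAPDH and POLR2A.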

Read-out in assay [3]: Paternally Expressed 10 (PEG10), PEG10 (gene 23089)
The assay can be described thus: LTEA_HepaRG_PEG10: Life Technologies and Expression Analysis (LTEA) Assay for Paternally Expressed 10 (PEG10) using HepaRG (AID 2283520). The procedure, abridged: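 Chemicals tested on HepaRG cells for 48 h, highest concentration 100 uM. PEG10 expression assessed by qRT-PCR relative to DMSO control.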

Read-out in assay [4]: Nuclear factor NF-kappa-B p105 subunit (Homo sapiens) (UniProt P19838)
The assay can be described thus: LTEA_HepaRG_NFKB1: Life Technologies and Expression Analysis (LTEA) Assay for Nuclear Factor Kappa B Subunit 1 (NFKB1) using HepaRG (AID 2283521).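 Further: TaqMan qRT-PCR transcript normalised to ACTB GAPDH and POLR2A housekeeping genes.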 In outline:
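Differentiated human HepaRG cells were exposed for 48 h in serum-free induction medium to eight concentrations (top 100 uM, half-log steps, 0.5% DMSO), in duplicate. NFKB1 mRNA was measured by TaqMan qRT-PCR, normalized to ACTB/GAPDH/POLR2A, and fitted bidirectionally against DMSO.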

Read-out in assay [5]: Protein phosphatase 2A (PPP2R4), PTPA (gene 5524)
In words: LTEA_HepaRG_PPP2R4: Life Technologies and Expression Analysis (LTEA) Assay for Protein phosphatase 2A (PPP2R4) using HepaRG (AID 2283522). The procedure, abridged:
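Gene-expression endpoint in HepaRG hepatic cells: 48 h treatment across eight half-log concentrations up to 100 uM in 0.5% DMSO. PPP2R4 mRNA by qRT-PCR, normalized to three endogenous control genes.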

Read-out in assay [6]: Phosphatase and tensin (PTEN), PTEN (gene 5728)
In words: LTEA_HepaRG_PTEN: Life Technologies and Expression Analysis (LTEA) Assay for Phosphatase and tensin (PTEN) using HepaRG (AID 2283523). In outline:
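Differentiated human HepaRG cells, plated 48 h then switched to serum-free induction medium, were exposed in duplicate for 48 h to eight half-log concentrations up to 100 uM in 0.5% DMSO. PTEN mRNA measured by TaqMan qRT-PCR, normalized to ACTB/GAPDH/POLR2A, bidirectional fit versus DMSO.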

Read-out in assay [7]: solute carrier (SLC22A1), SLC22A1 (gene 6580)
The assay can be described thus: LTEA_HepaRG_SLC22A1: Life Technologies and Expression Analysis (LTEA) Assay for solute carrier (SLC22A1) using HepaRG (AID 2283524). In outline: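 Human HepaRG cells were plated 48 h, switched to serum-free induction medium, then exposed in duplicate for 48 h to 8-point half-log series from 100 uM in 0.5% DMSO. SLC22A1 mRNA measured by qRT-PCR, normalized to ACTB/GAPDH/POLR2A, fitted bidirectionally versus DMSO.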

Read-out in assay [8]: Pyruvate Dehydrogenase Kinase 4 (PDK4), PDK4 (gene 5166)
In words: LTEA_HepaRG_PDK4: Life Technologies and Expression Analysis (LTEA) Assay for Pyruvate Dehydrogenase Kinase 4 (PDK4) using HepaRG (AID 2283525). The procedure, abridged:
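Differentiated human HepaRG cells, pre-cultured 48 h, were exposed in duplicate for 48 h in serum-free induction medium to eight half-log concentrations up to 100 uM in 0.5% DMSO. PDK4 mRNA was quantified by qRT-PCR, normalized to ACTB, GAPDH and POLR2A, bidirectional fitting versus DMSO.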

Read-out in assay [9]: NAD(P)H dehydrogenase [quinone] 1 (NQO1), NQO1 (gene 1728)
In words: LTEA_HepaRG_NQO1: Life Technologies and Expression Analysis (LTEA) Assay for NAD(P)H dehydrogenase [quinone] 1 (NQO1) using HepaRG (AID 2283526). The procedure, abridged: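 Human HepaRG hepatic cells received chemicals for 48 h in serum-free induction medium with 0.5% DMSO, up to 100 uM. Expression was assessed by TaqMan qRT-PCR against housekeeping controls and fitted bidirectionally against DMSO.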

Read-out in assay [10]: Nuclear factor erythroid 2-related factor 2 (Homo sapiens) (UniProt Q16236)
In words: LTEA_HepaRG_NFE2L2: Life Technologies and Expression Analysis (LTEA) Assay for Nuclear factor erythroid 2-related factor 2 (NFE2L2) Transcription Factor using HepaRG (AID 2283527).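 Further: TaqMan qRT-PCR transcript level normalised to ACTB GAPDH and POLR2A housekeeping genes.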 In outline: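 Differentiated human HepaRG cells in serum-free induction medium were exposed for 48 h to eight concentrations (top 100 uM, half-log dilutions, 0.5% DMSO), in duplicate. NFE2L2 mRNA was quantified by TaqMan qRT-PCR, normalized to ACTB, GAPDH and POLR2A, with bidirectional fitting versus DMSO.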

Read-out in assay [11]: succinate dehydrogenase complex iron sulfur subunit B (SDHB), SDHB (gene 6390)
In words: LTEA_HepaRG_SDHB: Life Technologies and Expression Analysis (LTEA) Assay for succinate dehydrogenase complex iron sulfur subunit B (SDHB) using HepaRG (AID 2283528). In outline:
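HepaRG, 48 h exposure, 8-pt half-log series from 100 uM in 0.5% DMSO, duplicates. Readout: SDHB mRNA by Fluidigm qRT-PCR vs housekeeping genes; bidirectional fit relative to DMSO.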

Read-out in assay [12]: Signal transducer and activator of transcription 3 (Homo sapiens) (UniProt P40763)
In words: LTEA_HepaRG_STAT3: Life Technologies and Expression Analysis (LTEA) Assay for Signal transducer and activator of transcription (STAT3) using HepaRG (AID 2283529). The procedure, abridged: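 Differentiated human HepaRG cells in serum-free induction medium were exposed in duplicate for 48 h to eight half-log concentrations up to 100 uM in 0.5% DMSO. STAT3 mRNA was quantified by TaqMan qRT-PCR, normalized to ACTB, GAPDH and POLR2A, and fitted bidirectionally against DMSO.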

Read-out in assay [13]: solute carrier (SLCO1B1), SLCO1B1 (gene 10599)
The assay can be described thus: LTEA_HepaRG_SLCO1B1: Life Technologies and Expression Analysis (LTEA) Assay for solute carrier (SLCO1B1) using HepaRG (AID 2283530). In outline:
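Differentiated human HepaRG cells, plated 48 h, switched to serum-free induction medium and exposed in duplicate for 48 h to 8 half-log concentrations (top 100 uM) in 0.5% DMSO. SLCO1B1 mRNA by TaqMan qRT-PCR, normalized to ACTB/GAPDH/POLR2A.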

Read-out in assay [14]: sulfotransferase 2A1 (SULT2A1), SULT2A1 (gene 6822)
The assay can be described thus: LTEA_HepaRG_SULT2A1: Life Technologies and Expression Analysis (LTEA) Assay for sulfotransferase 2A1 (SULT2A1) using HepaRG (AID 2283531). In outline: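 Differentiated human HepaRG cells in serum-free induction medium were exposed for 48 h to eight half-log concentrations (top 100 uM, 0.5% DMSO). SULT2A1 mRNA was measured by qRT-PCR, normalized to ACTB, GAPDH and POLR2A, and fitted bidirectionally against DMSO.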

Read-out in assay [15]: Transforming Growth Factor (TGFA), TGFA (gene 7039)
In words: LTEA_HepaRG_TGFA: Life Technologies and Expression Analysis (LTEA) Assay for Transforming Growth Factor (TGFA) using HepaRG (AID 2283532). In outline: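 Differentiated human HepaRG cells, plated 48 h then switched to serum-free induction medium, were exposed in duplicate for 48 h to 8-point half-log series from 100 uM in 0.5% DMSO. TGFA mRNA measured by qRT-PCR, normalized to ACTB/GAPDH/POLR2A, bidirectional fit versus DMSO.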

Read-out in assay [16]: Transforming Growth Factor (TGFB1), TGFB1 (gene 7040)
In words: LTEA_HepaRG_TGFB1: Life Technologies and Expression Analysis (LTEA) Assay for Transforming Growth Factor (TGFB1) Transporter using HepaRG (AID 2283533). In outline: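 Differentiated human HepaRG cells in serum-free induction medium were exposed in duplicate for 48 h to eight concentrations (top 100 uM, half-log steps, 0.5% DMSO). TGFB1 mRNA was quantified by qRT-PCR, normalized to ACTB, GAPDH, POLR2A, and fitted bidirectionally against DMSO.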

Read-out in a further assay: TIMP1, TIMP1 (gene 7076)
The assay can be described thus: LTEA_HepaRG_TIMP1: Life Technologies and Expression Analysis (LTEA) Assay for TIMP1 using HepaRG (AID 2283534). In outline: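 Differentiated human HepaRG cells in serum-free induction medium were exposed 48 h to chemicals (8 half-log concentrations, top 100 uM, 0.5% DMSO). TIMP1 mRNA was quantified by TaqMan qRT-PCR, normalized to ACTB/GAPDH/POLR2A; bidirectional fit versus DMSO.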

Read-out in assay [17]: Tumor necrosis factor receptor 1 (TNFRSF1A), TNFRSF1A (gene 7132)
In words: LTEA_HepaRG_TNFRSF1A: Life Technologies and Expression Analysis (LTEA) Assay for Tumor necrosis factor receptor 1 (TNFRSF1A) using HepaRG (AID 2283535). The procedure, abridged:
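Differentiated human HepaRG cells were exposed in duplicate for 48 h in serum-free induction medium to eight concentrations (top 100 uM, half-log steps, 0.5% DMSO). TNFRSF1A mRNA was quantified by qRT-PCR, normalized to ACTB, GAPDH and POLR2A, then fitted bidirectionally against DMSO.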

Read-out in assay [18]: MicroRNA 122 (MIR122), gene 406906
The assay can be described thus: LTEA_HepaRG_MIR122: Life Technologies and Expression Analysis (LTEA) Assay for MicroRNA 122 (MIR122) using HepaRG (AID 2283516). Further: the transcript read is the microRNA miR-122. In outline: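 HepaRG, 48 h exposure, 8-pt half-log from 100 uM, 0.5% DMSO; TaqMan qRT-PCR; bidirectional fit vs DMSO.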

Chain of Signal transducer and activator of transcription 3 (Homo sapiens) (P40763 whole entry, looked up): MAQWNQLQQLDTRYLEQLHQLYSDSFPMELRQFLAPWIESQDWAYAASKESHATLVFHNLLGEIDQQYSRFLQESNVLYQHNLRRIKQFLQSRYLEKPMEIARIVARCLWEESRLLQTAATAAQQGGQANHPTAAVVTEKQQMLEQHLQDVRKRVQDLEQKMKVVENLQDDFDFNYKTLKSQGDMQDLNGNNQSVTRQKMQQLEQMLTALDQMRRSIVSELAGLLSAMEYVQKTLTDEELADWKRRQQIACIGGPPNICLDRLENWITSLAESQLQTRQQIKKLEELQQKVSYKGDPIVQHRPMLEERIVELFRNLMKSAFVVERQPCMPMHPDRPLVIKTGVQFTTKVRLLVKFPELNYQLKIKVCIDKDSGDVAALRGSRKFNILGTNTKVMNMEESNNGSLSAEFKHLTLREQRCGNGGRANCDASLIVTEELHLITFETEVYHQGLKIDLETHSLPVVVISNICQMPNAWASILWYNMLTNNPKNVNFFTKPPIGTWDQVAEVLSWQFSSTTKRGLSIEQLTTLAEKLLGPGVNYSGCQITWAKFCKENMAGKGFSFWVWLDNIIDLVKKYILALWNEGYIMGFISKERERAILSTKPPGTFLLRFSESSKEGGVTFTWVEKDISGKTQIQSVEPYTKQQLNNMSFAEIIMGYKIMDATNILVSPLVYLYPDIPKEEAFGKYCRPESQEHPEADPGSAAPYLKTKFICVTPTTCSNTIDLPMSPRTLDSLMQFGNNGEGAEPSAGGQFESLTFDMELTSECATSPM
Chain of Nuclear factor erythroid 2-related factor 2 (Homo sapiens) (Q16236 whole entry, looked up): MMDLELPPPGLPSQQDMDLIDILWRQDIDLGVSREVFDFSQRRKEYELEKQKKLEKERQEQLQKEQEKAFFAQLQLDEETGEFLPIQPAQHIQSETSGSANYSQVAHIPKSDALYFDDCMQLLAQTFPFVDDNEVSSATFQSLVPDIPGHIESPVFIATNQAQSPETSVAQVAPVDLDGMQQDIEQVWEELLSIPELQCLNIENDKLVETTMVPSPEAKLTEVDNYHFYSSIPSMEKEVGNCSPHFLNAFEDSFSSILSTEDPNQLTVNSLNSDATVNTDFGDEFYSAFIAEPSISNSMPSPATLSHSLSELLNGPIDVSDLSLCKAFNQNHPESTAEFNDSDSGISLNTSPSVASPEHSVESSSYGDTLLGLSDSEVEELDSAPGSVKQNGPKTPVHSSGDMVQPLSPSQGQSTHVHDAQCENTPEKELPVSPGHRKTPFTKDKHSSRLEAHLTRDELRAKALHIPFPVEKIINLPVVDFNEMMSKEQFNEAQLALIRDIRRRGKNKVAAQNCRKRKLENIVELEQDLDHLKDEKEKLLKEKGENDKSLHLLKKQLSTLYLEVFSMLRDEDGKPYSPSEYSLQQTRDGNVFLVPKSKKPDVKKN
Chain of Nuclear factor NF-kappa-B p105 subunit (Homo sapiens) (P19838 whole entry, looked up): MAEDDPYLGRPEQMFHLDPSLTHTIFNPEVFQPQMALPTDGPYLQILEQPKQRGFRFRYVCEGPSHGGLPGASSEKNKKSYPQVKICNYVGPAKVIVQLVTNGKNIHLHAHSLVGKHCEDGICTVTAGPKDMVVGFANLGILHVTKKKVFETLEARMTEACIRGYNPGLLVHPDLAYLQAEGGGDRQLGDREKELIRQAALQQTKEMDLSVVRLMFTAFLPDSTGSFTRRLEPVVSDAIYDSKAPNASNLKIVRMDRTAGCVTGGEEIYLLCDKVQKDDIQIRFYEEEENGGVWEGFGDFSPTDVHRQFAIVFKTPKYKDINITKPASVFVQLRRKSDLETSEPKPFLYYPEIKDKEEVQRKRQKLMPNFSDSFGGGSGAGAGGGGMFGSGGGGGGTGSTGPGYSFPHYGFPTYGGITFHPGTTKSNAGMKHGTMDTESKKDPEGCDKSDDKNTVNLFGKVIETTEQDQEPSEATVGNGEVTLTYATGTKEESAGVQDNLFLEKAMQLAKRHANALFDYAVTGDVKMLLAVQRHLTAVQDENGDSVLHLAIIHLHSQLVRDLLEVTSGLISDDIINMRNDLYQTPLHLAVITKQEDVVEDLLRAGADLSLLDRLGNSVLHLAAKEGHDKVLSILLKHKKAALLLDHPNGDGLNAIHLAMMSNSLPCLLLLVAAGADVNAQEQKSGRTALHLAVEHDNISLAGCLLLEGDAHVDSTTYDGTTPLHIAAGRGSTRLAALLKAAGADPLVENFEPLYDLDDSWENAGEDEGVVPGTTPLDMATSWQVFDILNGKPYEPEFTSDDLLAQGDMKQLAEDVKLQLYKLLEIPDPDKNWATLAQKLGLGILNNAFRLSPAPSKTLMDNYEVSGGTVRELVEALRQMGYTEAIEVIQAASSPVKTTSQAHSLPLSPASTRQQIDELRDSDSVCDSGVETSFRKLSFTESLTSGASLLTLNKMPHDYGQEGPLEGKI

With `CN=C=S`, the outcome in assay [1] is “inactive”; in the assay with MYC, MYC (gene 4609), “inactive”; in assay [2] it was “inactive”; in assay [3] it was “inactive”; in assay [4] it was “inactive”; in assay [5], “inactive”. In addition, the molecule was called inactive in [6], in assay [7], in assay [8], in assay [9], in [10] and in assay [11]. Also, the outcome in assay [12] is “inactive”; in assay [13], “inactive”; in assay [14], “inactive”; in assay [15] it was “inactive”; in [16], “inactive”; with TIMP1, TIMP1 (gene 7076) it was “inactive”. Further, the call in assay [17] was inactive.
As for `COP(=S)(OC)Oc1ccc([N+](=O)[O-])c(C)c1`, the outcome in assay [18] was “inactive”; in [1], “inactive”; in the assay with MYC, MYC (gene 4609) it was “inactive”; in assay [2], “inactive”; in assay [3], “inactive”; in assay [5], “inactive”. Moreover, the call in assay [6], in assay [8], in [9], in [10], in [12] and in [13] was inactive. The outcome was “inactive” in [14]; “inactive” in assay [15]; “inactive” in [16]; “inactive” with TIMP1, TIMP1 (gene 7076); “inactive” in assay [17].
Consider `O=C1C2CC=CCC2C(=O)N1SC(Cl)(Cl)Cl` (stereo not given), for which the outcome in [18] is “inactive”; in the assay with MYC, MYC (gene 4609), “inactive”; in [2], “inactive”; in [3], “inactive”; in assay [5], “inactive”; in assay [6] it was “inactive”. Further, the molecule was called inactive in [8], in assay [9], in [10], in assay [12], in [13] and in assay [14]. The outcome was “inactive” in assay [15]; “inactive” in [16]; “inactive” with TIMP1, TIMP1 (gene 7076); “inactive” in [17]. The AC50 (in general, the concentration giving half of the maximal activity seen) in assay [1] was 49.2 µM (active).
For `CSC(=O)c1c(C(F)F)nc(C(F)(F)F)c(C(=O)SC)c1CC(C)C`, the results for the AC50 in assay [18], in assay [8] and in assay [12] were 49.8 µM (active), 33.8 µM (active) and 49.8 µM (active), respectively. For the same molecule, the outcome in assay [1] is “inactive”; with MYC, MYC (gene 4609), “inactive”; in [2], “inactive”; in assay [3], “inactive”; in assay [5] it was “inactive”; in assay [6] it was “inactive”. Further, the result in [9], in assay [10], in assay [13], in assay [14], in assay [15] and in assay [16] was inactive. In addition, the outcome was “inactive” with TIMP1, TIMP1 (gene 7076) and “inactive” in assay [17].
